In the library only some 3% were active in any assay of this set; here they are far more common.
Sm TGR inh: S. mansoni TGR enzyme inhibition; purified TGR, DTNB reduction, TNB absorbance 405 nm; Potency, µM (doses to about 114 µM), hits mostly inhibitors; 360,000 tested, 3% active; also: nearly all actives have a fitted effect of over 60% in size
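First, TGR (20 nM dispensed) and NADPH were mixed with compound. Second, a 15 min room-temperature incubation followed. Third, further NADPH and then DTNB were added to start the reaction. Finally, TNB absorbance was monitored kinetically.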
RE007 growth inh: less growth of the S. pombe RE007 Vpr strain; S. pombe RE007 Vpr strain, BacTiter-Glo ATP luminescence, 24 h; Potency, µM (doses to about 92.2 µM), most hits filed as inhibitors; 360,000 tested, 0.21% active; active = well fitted falling curve with a large enough effect; inconclusive = small, poorly fitted or top-dose-only effect; inactive = no such curve, though single readings can be large or run the other way; also: nearly all actives have a fitted effect of over 50% in size
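Fission yeast strain RE007, carrying one chromosomally integrated HIV-1 vpr copy, was seeded at OD 0.01 in PMG+AL medium with 23 nL pinned compound. After 24 h at 30 °C and 99% humidity, viability was read by BacTiter-Glo luminescence.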
LmPK inh: blocks Leishmania mexicana pyruvate kinase activity; purified LmPK, Kinase-Glo ATP luminescence, 1 h; Q27686; Potency, µM (series often up to 57.5 µM), most hits filed as inhibitors; 290,000 tested, 0.37% active
Target sequence (Q27686 whole entry, looked up): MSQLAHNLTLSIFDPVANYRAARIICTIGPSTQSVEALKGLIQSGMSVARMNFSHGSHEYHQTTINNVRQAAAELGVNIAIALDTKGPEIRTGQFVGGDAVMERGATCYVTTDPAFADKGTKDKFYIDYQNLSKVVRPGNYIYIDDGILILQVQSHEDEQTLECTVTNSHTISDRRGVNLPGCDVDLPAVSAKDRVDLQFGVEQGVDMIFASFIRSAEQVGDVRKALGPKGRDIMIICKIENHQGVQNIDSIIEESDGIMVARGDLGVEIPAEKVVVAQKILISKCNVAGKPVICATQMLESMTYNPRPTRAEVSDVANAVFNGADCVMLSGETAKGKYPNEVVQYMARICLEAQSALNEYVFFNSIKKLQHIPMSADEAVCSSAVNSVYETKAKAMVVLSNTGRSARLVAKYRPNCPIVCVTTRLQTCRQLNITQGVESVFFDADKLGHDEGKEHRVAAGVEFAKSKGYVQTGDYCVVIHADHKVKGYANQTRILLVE
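0.1 nM LmPK, 0.5 mM PEP, 0.1 mM ADP; 50 mM imidazole pH 7.2, 7 mM MgCl2, 50 mM KCl; 1 h RT. Kinase-Glo luminescence readout, normalized to no-enzyme (full inhibition) and uninhibited wells.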
TbPYK inhibitor: T. brucei pyruvate kinase inhibition; Potency, µM (doses to about 76.8 µM), actives largely listed as inhibitors; TbPYK enzyme, Kinase-Glo Plus ATP luminescence, 45 min; Q57TT1; 410,000 tested, 0.12% active; also: nearly all actives have a fitted effect of over 50% in size
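Readout: single end-point luminescence (Kinase-Glo Plus, 10 min). Reaction conditions were TbPYK/substrate plus 130 uM ADP, 45 min at RT, pH 7.2 TEA buffer. No-enzyme wells served as controls, and data were normalized before concentration-response fitting.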
Of the large screens only hits and unclear results are named; the others gave an inactive call. Unless noted, calls follow the shape of the dose curve; as a rule, active = well fitted curve in the direction sought with a large enough effect; inconclusive = small, poorly fitted or top-dose-only effect, or another doubt; inactive = no such curve, though single readings can be large; an effect the other way counts as inactive or inconclusive.

NC1=NC(=O)/C(=C\c2ccco2)S1	Sm TGR inh 3.2µM
O=C(Cn1c(=O)oc2cc(S(=O)(=O)NCc3ccccc3)ccc21)NCc1ccc(F)cc1	none (no result: RE007 growth inh, LmPK inh)
Cc1ccc(-c2nc(-c3ccccn3)no2)cc1[N+](=O)[O-]	RE007 growth inh inconclusive, LmPK inh 14µM
CCOC(=O)c1ccc(-n2c(CN3CCN(CCO)CC3)nc3ccc([N+](=O)[O-])cc3c2=O)cc1	Sm TGR inh 35µM
CC(=O)OCC1=C(C(=O)O)N2C(=O)C(NC(=O)CCn3nc(C(F)(F)F)c(Br)c3C3CC3)C2SC1 (configuration not stated)	Sm TGR inh 22µM
Cc1c(C)[n+](=O)c2c(n1[O-])CCC2	none
Cc1ccc(C)n1-c1ccc(C(=O)Nc2ccccc2F)cc1	Sm TGR inh 50µM
Cc1oc2ncn(CC(C)C)c(=O)c2c1C(=O)Nc1cc(F)ccc1F	none (no result: RE007 growth inh, LmPK inh)
C=CCNc1ncnc2c1ncn2[C@H]1CN(Cc2ccc(-c3ccccc3)cc2)C[C@@H](CO)O1	none (no result: Sm TGR inh, LmPK inh)
C=CC1=C2C=C(C3CC3)N(CCCCO)C=C2C(=O)C(C)(OC(=O)c2ccco2)C1=O (configuration not stated)	none (no result: Sm TGR inh, RE007 growth inh, TbPYK inhibitor)
Cc1ccc(C(=O)O)cc1-c1ccc(C=C2C(=O)c3ccccc3C2=O)o1	Sm TGR inh 45µM
Cc1c(F)cccc1NC(=O)C1CCCN1S(=O)(=O)c1ccc(F)cc1 (configuration not stated)	none (no result: RE007 growth inh, LmPK inh)
Cc1cccc(Cn2c(=O)n(CCCC(=O)NCc3ccccc3Cl)c(=O)c3ccccc32)c1	none (no result: RE007 growth inh, LmPK inh)
CCC(=O)N1c2ccccc2NC2=C(C(=O)CC(c3ccco3)C2)C1c1ccco1 (configuration not stated)	Sm TGR inh inconclusive
N=C1CCC(=N)c2c1c(O)c1ccccc1c2O	Sm TGR inh 4.5µM, RE007 growth inh inconclusive, TbPYK inhibitor inconclusive
COc1ccc(NC(=S)NC(NC(=O)CF)C(Cl)(Cl)Cl)cc1[N+](=O)[O-] (configuration not stated)	Sm TGR inh 35µM
COc1ccc(-c2nc(SCC(=O)NCc3nc4ccccc4n3C)n3[nH]c(=O)cc3n2)cc1	none (no result: RE007 growth inh, LmPK inh)
Cc1ccc(C)c(N2CCN(C(=O)CCS(=O)(=O)c3ccc4c(c3)oc(=O)n4C)CC2)c1	Sm TGR inh 40µM
COC(=O)NC(NC(=S)Nc1ccc([N+](=O)[O-])cc1)C(Cl)(Cl)Cl (configuration not stated)	Sm TGR inh 20µM
COc1cccc(CSCC(=O)NCCc2ccccc2)c1OC	none
CCOc1cc(C(=O)Nc2ccc(C(=O)NCCN(CC)CC)cc2)ccc1OCC(=O)N1CCOCC1	Sm TGR inh 35µM (no result: LmPK inh)
CC(C)c1cc(Cn2c3ccccc3c(=O)n2C(C)C)on1	none (no result: Sm TGR inh, LmPK inh)
Cc1nc([N+](=O)[O-])c(Sc2nc3ccc([N+](=O)[O-])cc3[nH]2)n1Cc1ccccc1	Sm TGR inh 14µM
CCc1ccc(N(C(=O)c2snc(C(N)=O)c2N)C(C(=O)NCC2CCCO2)c2ccco2)cc1 (configuration not stated)	none
CCc1[nH]c(=O)c(C#N)c2c1CCCC2	none
O=C(Nc1ccc(N2CCOCC2)cc1)NC1CCCCC1	none
O=[N+]([O-])c1ccc(Sc2nc3ccccc3o2)c([N+](=O)[O-])c1	Sm TGR inh 4µM, RE007 growth inh inconclusive
CCOC(=O)c1c(S(=O)(=O)N2CCCC(C(=O)NCc3ccc(Cl)cc3)C2)c(C)n(C)c1C (configuration not stated)	none (no result: RE007 growth inh, LmPK inh)
CCOC(=O)c1c(NC(=S)NC)sc2c1CC(C)(C)SC2	Sm TGR inh 10µM, TbPYK inhibitor inconclusive
CCN(CC)c1ccc(-c2nc(-c3ccccn3)no2)cc1[N+](=O)[O-]	Sm TGR inh 50µM (no result: RE007 growth inh, LmPK inh)
O=[N+]([O-])c1ccc(Sc2cc[n+]([O-])c3ccccc23)c([N+](=O)[O-])c1	Sm TGR inh 7.9µM
COc1cc(-c2c(C#N)c(N)nc3c2CCCC3)ccc1O	Sm TGR inh 20µM, TbPYK inhibitor inconclusive
COc1ccccc1OCC#CCN1CCCCCC1	none
Cc1ccc(S(=O)(=O)c2nnn3c2nc(N2CCOCC2)c2sccc23)cc1C	none (no result: RE007 growth inh, LmPK inh)
CC(C)c1ccc(NC(=O)Cc2c(C(=O)O)n(C)c3ccccc23)cc1	none
COc1cc(C(C2C(=O)CC(C)(C)CC2=O)C2C(=O)CC(C)(C)CC2=O)ccc1OC(C)=O	none (no result: Sm TGR inh, LmPK inh)
COc1ccc(NC(=S)NC(NC(=O)CCl)C(Cl)(Cl)Cl)c([N+](=O)[O-])c1 (configuration not stated)	Sm TGR inh 2.8µM
N#Cc1c(N)nc2c(c1-c1cccc(O)c1)CCCCCC2	none
O=C(CN1CCN(Cc2ccccc2F)C1=O)NCc1ccco1	Sm TGR inh 28µM
O=C(Nc1ccccc1F)c1ccc(CSc2ncccn2)cc1	LmPK inh 16µM
N#CC1(N2CCCCC2)CCCCC1	none (no result: Sm TGR inh, RE007 growth inh, LmPK inh)
CCN1CCC(N(Cc2ccc3c(c2)OCO3)C(=O)Nc2cc(F)ccc2F)CC1	none (no result: RE007 growth inh, LmPK inh)
COC(=O)c1ccc(N2C(=O)CC(N3CCC(n4c(=O)[nH]c5ccccc54)CC3)C2=O)cc1 (configuration not stated)	Sm TGR inh 35µM, RE007 growth inh 14µM
CCc1ccccc1NC(=O)c1ccc(-n2c(C)ccc2C)cc1	Sm TGR inh inconclusive
Cc1cc(N2C(=O)CC(N3CCC(n4c(=O)[nH]c5ccccc54)CC3)C2=O)no1 (configuration not stated)	Sm TGR inh 22µM, RE007 growth inh inconclusive
COc1ccc(C(C2C(=O)CC(C)(C)CC2=O)C2C(=O)CC(C)(C)CC2=O)cc1COCC(F)(F)F	Sm TGR inh 40µM
Cc1cccc(CNC(=O)CCCN2C(=O)CCn3nc(-c4cccn4C)cc32)c1	none (no result: RE007 growth inh, LmPK inh)
COc1ccc2c(c1)Cc1sc(NC(=O)c3ccco3)nc1-2	none
COCc1ccc(C(=O)N2CCCC(C(=O)c3ccc(Cl)cc3C)C2)o1 (configuration not stated)	Sm TGR inh 32µM
c1coc(-c2nc3nc4ccccc4nc3n2CC2CCCO2)c1 (configuration not stated)	Sm TGR inh 50µM
CCOC(=O)c1c(NC(=O)C(C)Sc2cn(CCNC(=O)c3ccc(OC)cc3)c3ccccc23)sc2c1CCC2 (configuration not stated)	none (no result: RE007 growth inh, LmPK inh)
COCCOC(=O)c1c(-c2ccccc2)c(-c2ccccc2)nn(C)c1=O	none (no result: RE007 growth inh, LmPK inh)
O=C1ON=C(c2ccccc2)/C1=C/c1ccc(O)c(O)c1	Sm TGR inh 5µM, LmPK inh inconclusive (no result: RE007 growth inh)
Cc1ccccc1OCc1nc2c3cnn(-c4cccc(F)c4)c3ncn2n1	none (no result: RE007 growth inh, LmPK inh)
CC(C)(C)C1=CC=C(C(C)(C)C)C(=O)C1=O	Sm TGR inh 25µM, LmPK inh 22µM (no result: RE007 growth inh, TbPYK inhibitor)
CCCCCCCCCCCCCCCCSCC(COC)COP(=O)([O-])OCC[N+](C)(C)C (configuration not stated)	none (no result: Sm TGR inh, RE007 growth inh, LmPK inh)
CCn1c(C)nc([N+](=O)[O-])c1C(=O)O	none
COc1ccc(N2CCN(c3ccc(-c4nc(-c5ccccc5)no4)cc3[N+](=O)[O-])CC2)cc1	none (no result: RE007 growth inh, LmPK inh)
CCOC(=O)C1CCN(Cc2ccc(O)c(OC)c2)CC1	Sm TGR inh 56µM (no result: TbPYK inhibitor)

From PubChem BioAssay
